This passage reports growth inhibition results from PubChem BioAssay (NCI).

Structures are written as SMILES. Values joined by “and” are separate entries in the source; they are usually repeats but may differ in a detail not shown here. Equal values may be shown once. The panel holds about 79,000 compounds, 15% with a hit somewhere; the sample as a whole holds those more often. A structure can be active in one record and inactive in another. Active and inactive are the calls of the source. Cut-off read from the data, not from the text of the source: active = growth inhibition above about 70%; inactive = the rest.

A short description of the assay: NCI Yeast Anticancer Drug Screen. Data for the rad50 strain (AID 155).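 Note: 0% = growth of vehicle-only cultures of the same strain.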 The note with it: S. cerevisiae rad50 strain growth inhibition, stronger effect = higher value. As to the method: Growth inhibition of yeast strains with defined genetic alterations is measured as a screen for potential anti-cancer activity. Selected strains with alterations in DNA damage repair or cell cycle control were exposed to compounds and growth inhibition was measured relative to vehicle treated controls. The strain used in this assay is rad50

Setting [1] is: at 5.0 µM (retest, dose inferred, filed as 0.5).
Setting [2] is: at 50.0 µM (retest, dose inferred, filed as 5.0).

With `CCOC(=O)Nc1c(C)cc(C)c(Br)c1C`, the growth inhibition is -3% (inactive) under setting [1], -3% (inactive) under setting [2] and 97.2% (active) (at 50.0 µM).
As to `Nc1cc(F)c2c(c1)Cc1ccccc1-2`, the growth inhibition by setting is: under setting [1], 1% (inactive); under setting [2], 95% (active); (at 50.0 µM) 84.3% (active).
In the case of `CN(C)c1ccc(/C=C/c2cc[n+](C)c3ccccc23)cc1`, the growth inhibition is, setting by setting: under setting [1], -3% (inactive) and -12% (inactive); under setting [2], 81% (active) and 53% (inactive); (at 50.0 µM) 95.3% (active) and 71.3% (active).
On to `O=C(Nc1ccc(C(=O)O)c(O)c1)c1ccccc1`, for which the growth inhibition is, setting by setting: under setting [1], -2% (inactive); under setting [2], 40% (inactive); (at 50.0 µM) 1.35% (inactive) and -5.6% (inactive).
On to `N#CCCC(CCC#N)(CCC#N)C(=O)c1ccccc1`, for which the growth inhibition by setting is: under setting [1], 10% (inactive); under setting [2], 4% (inactive); (at 50.0 µM) 11.6% (inactive) and 20.9% (inactive).
Take `CCc1[nH]c(=O)nc(N)c1-c1ccc(N2CCCCC2)c([N+](=O)[O-])c1`: the growth inhibition is -11% (inactive) under setting [1], -25% (inactive) under setting [2] and 89.8% (active) (at 50.0 µM).
With `CCOC(=O)C(CN)(c1ccccc1)c1ccccc1`, the growth inhibition is, setting by setting: under setting [1], -7% (inactive); under setting [2], 1% (inactive); (at 50.0 µM) 11.8% (inactive).
On the same counts, the results for `CCOC(=O)c1c[nH]c2cc(C(F)(F)F)ccc2c1=O` are 52% (inactive), 93% (active) and 52% (inactive).
On the same counts, the results for `O=Nc1ccc(C=C2C(=O)C=CC2=O)cc1` are 94% (active), 98% (active) and 99.5% (active).
On the same counts, the results for `C=C1CC2(CC(c3ccccc3OC)OC(c3ccccc3OC)C2)OC1=O` (configuration not stated) are 34% (inactive), 58% (inactive) and 61.1% (inactive).
Consider `CC1(C)OC2C(O)C(O)C3OC(C)(C)OC3C2O1` (configuration not stated), for which the growth inhibition runs as follows: under setting [1], -20% (inactive); under setting [2], 6% (inactive); (at 50.0 µM) 6% (inactive) and 7.9% (inactive).
Turning to `Cc1c(Cl)cccc1NC(=O)CC1Sc2ccccc2NC1=O` (configuration not stated), the growth inhibition is 23% (inactive) under setting [1]; 83% (active) under setting [2]; -1.35% (inactive) and 51.1% (inactive) (at 50.0 µM).
For the compound `O=C(NNc1ccnc2cc(Cl)ccc12)/C(=C/c1ccc2c(c1)OCO2)NC(=O)c1ccccc1`, the growth inhibition was 12% (inactive) under setting [1], 71% (active) under setting [2] and 90.7% (active) (at 50.0 µM).
On to `BrC(c1cccc2ccccc12)c1cccc2ccccc12`, for which the growth inhibition under setting [1] is 23% (inactive), the growth inhibition under setting [2] is 97% (active) and the growth inhibition (at 50.0 µM) is 95.5% (active).
